PAFAH1B3 FP inh = PAFAH1B3 (human) inhibition | recombinant PAFAH1B3, FP-rhodamine probe, fluorescence polarization | inhibition, % at 3.39 µM | actives 0.28% (n = 340,000);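 active = inhibition above the screen-wide average of all tested compounds plus 3 SD, cut at about 25% in these data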
Target sequence (Q15102 whole entry, looked up): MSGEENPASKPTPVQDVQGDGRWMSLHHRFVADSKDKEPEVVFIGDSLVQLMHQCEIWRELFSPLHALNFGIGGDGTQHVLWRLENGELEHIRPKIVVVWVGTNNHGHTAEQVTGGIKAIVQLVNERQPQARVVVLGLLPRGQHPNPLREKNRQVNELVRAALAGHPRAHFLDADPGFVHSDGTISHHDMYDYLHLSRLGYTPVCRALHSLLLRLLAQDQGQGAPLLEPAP
PAFAH2 inh = PAFAH2 (human) inhibition; Q99487; recombinant PAFAH2, FP-rhodamine activity probe, fluorescence polarization; inhibition, % at 3.39 µM; actives 0.99% (n = 340,000);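 active = inhibition above the mean over all tested compounds plus 3 SD, cut at about 30% in these data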;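 note: inhibitors block probe labeling of enzyme so polarization drops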
ZTA DNA inh = ZTA (EBV) inhibition in EBNA-1 counter-screen | P03206 | ZTA-DNA binding, fluorescence polarization | inhibition, % at 11 µM | actives 0.15% (n = 320,000); in the data active = inhibition above about 33%
PAFAH1B2 inh = blocks human PAF acetylhydrolase 1b catalytic subunit 2 | P68402 | recombinant PAFAH1B2, FP-rhodamine activity probe, fluorescence polarization | inhibition, % at 3.39 µM | actives 1.2% (n = 340,000) | AID 492953;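 active = inhibition above the mean of all tested compounds plus 3 SD, cut at about 24% in these data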
Target sequence (P68402 whole entry, looked up): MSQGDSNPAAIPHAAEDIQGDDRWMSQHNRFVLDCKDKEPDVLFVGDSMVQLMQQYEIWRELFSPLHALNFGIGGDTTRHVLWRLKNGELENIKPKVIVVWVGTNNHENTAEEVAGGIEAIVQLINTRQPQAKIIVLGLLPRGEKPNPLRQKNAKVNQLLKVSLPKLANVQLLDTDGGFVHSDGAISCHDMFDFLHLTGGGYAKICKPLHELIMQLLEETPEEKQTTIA
EBNA-1 inhibitor = blocks EBNA-1 binding to DNA. AID 1950. actives 0.34% (n = 300,000). EBNA-1 DNA binding, fluorescence polarization. inhibition, % at 14.8 µM; in the data active = inhibition above about 28%
pPAFAH inh = pPAFAH (human) enzyme inhibition; inhibition, % at 3.39 µM; actives 1.5% (n = 330,000); recombinant pPAFAH, FP-rhodamine probe fluorescence polarization; AID 463082; Q13093;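 active = inhibition above the mean inhibition across the screen plus 3 SD, cut at about 25% in these data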;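 note: inhibitors block binding of the rhodamine activity-based probe so polarization drops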
A number is an active result; - = inactive; . = not tested or not shown. Sampled rows, rich in hits. Any-hit rate of the full collection: about 2.9%.

SMILES	PAFAH1B3 FP inh	PAFAH2 inh	ZTA DNA inh	PAFAH1B2 inh	EBNA-1 inhibitor	pPAFAH inh
CCCc1nc2cc3c(cc2[nH]1)n(C)c(=O)n3C	-	-	-	-	-	-
N#C/C(=N\Nc1cccc(Cl)c1)C(=O)c1ccccc1	-	-	-	-	-	26
O=C(CSc1nnc(-c2ccccc2Cl)o1)N1CCOCC1	-	-	-	-	-	-
O=C(NCCN1CCOCC1)c1ccc(/C=C2\Sc3ccccc3N(Cc3ccccc3F)C2=O)cc1	-	-	-	-	-	32.5
C[n+]1c(-c2ccccc2)cc2c(=Cc3ccc([N+](=O)[O-])cc3)c3ccccc3n21	39	81	.	-	.	.
O=C(CNC(=O)c1cccc(Br)c1)N/N=C/c1cc(Br)cc(Br)c1O	-	-	-	31	-	-
O=C(CSc1nnc(SCc2ccccc2)s1)N/N=C/C=C/c1ccccc1[N+](=O)[O-]	-	-	-	-	-	-
O=[N+]([O-])c1cc(Cc2ccccc2)cc(C=Nc2ccc(N3CCOCC3)cc2)c1O	-	-	76.9	25.1	39.8	34.1
Cc1c(CCC(=O)O)c(=O)oc2cc(OCc3cccc(F)c3)ccc12	-	-	-	-	-	-
O=C(COC(=O)CCc1ccccc1)Nc1cc([N+](=O)[O-])ccc1F	-	-	-	-	-	-
CN(C)c1cccc(/C=C(\C#N)c2ccccc2)c1	-	-	-	-	-	34
CN(C)CCO[C@@H](c1ccc(Cl)cc1)c1ccccn1	-	-	-	-	-	27
C/C(=N\NC(=O)c1nn(C)c(C)c1Br)c1ccc(NC(=O)c2ccoc2C)cc1	-	-	-	-	-	-
O=C(O)c1ccccc1CC(CCc1ccccc1)C(=O)O (configuration not stated)	-	-	.	-	.	.
Cc1c(CCC(=O)O)c(=O)oc2cc(OCc3ccccc3Br)ccc12	-	-	-	-	-	33.1
CCc1ccc(N2CC(C(=O)Nc3nc4ccc(S(C)(=O)=O)cc4s3)CC2=O)cc1 (configuration not stated)	-	-	-	-	-	-
NC(=O)c1cc[n+](CC2=C(C(=O)O)N3C(=O)[C@@H](NC(=O)C(c4ccccc4)S(=O)(=O)[O-])[C@H]3SC2)cc1 (some centres not stated)	-	-	35	-	-	-
Cc1cc(OCCn2ccnc2)cc(C)c1Cl	-	-	-	-	-	-
O=C(Oc1oc(-c2ccco2)nc1C=Nc1ccc(Cl)cc1)c1ccco1	-	48.3	-	-	-	26.4
O=C(/C=C/c1ccccc1[N+](=O)[O-])c1ccccc1Br	-	-	-	-	-	-
Cc1ccc(CCNC(=O)C2CCCN(S(=O)(=O)c3c(C)noc3C)C2)cc1 (configuration not stated)	-	-	-	27.3	-	-
O=C(c1ccco1)N1CCc2[nH]nc(-c3ccccc3)c2C1	-	-	-	-	-	-
CCCNC(=O)COc1ccc(S(=O)(=O)Nc2ccc(C)cc2)cc1	-	-	-	-	-	30
C=CCNC(=O)C1CCN(S(=O)(=O)c2ccc(Br)cc2)CC1	-	-	-	33.1	-	-
O=C(NN1C(=O)/C(=C\c2cccnc2)SC1=S)C(c1ccccc1)c1ccccc1	-	-	-	29	-	-
SMILES	PAFAH1B3 FP inh	PAFAH2 inh	ZTA DNA inh	PAFAH1B2 inh	EBNA-1 inhibitor	pPAFAH inh
C[C@@H](CSc1ccccc1)CN1CC[C@H](O)CCC1=O	-	-	-	-	-	-
CN(C)c1ccc(N=Cc2nc(-c3ccccc3)oc2OC(=O)c2ccccc2)cc1	-	-	-	-	-	-
Cc1ccc(NS(=O)(=O)c2ccc(C(=O)NCc3cccnc3)cc2)cc1	-	-	-	-	-	27
CSc1nc(N)nc(SCC(=O)Nc2ccc(Cl)cc2)c1C#N	-	-	-	-	-	-
NS(=O)(=O)c1ccc(NC(=O)CCC(=O)c2ccc(Cl)s2)cc1	-	-	-	-	-	-
Cc1cc(O)c(C(=O)/C=C/c2ccc(Cl)cc2)c(=O)o1	-	-	-	-	-	27
COc1ccc(NC(=O)N(C)C[C@H]2Oc3c(NC(=O)Nc4ccc(C(F)(F)F)cc4)cccc3C(=O)N([C@H](C)CO)C[C@@H]2C)cc1	-	-	.	35.5	.	-
COc1ccc(C)cc1NCc1cc(=O)oc2cc(-c3ccccc3)c(O)cc12	-	-	-	-	-	-
CCC(=O)N(c1ccc(C(=O)O)cc1)c1nc(-c2ccc(OC)cc2)c(C)s1	-	-	-	-	-	-
CCOc1cc2[nH]c(=O)n(CCCC(=O)NCc3ccc(OC)cc3)c(=O)c2cc1OCC	-	-	-	32	-	-
Cc1ccc(-c2nc3ccsc3c(=O)o2)cc1	-	66	-	-	-	-
COc1cc(Cl)cc(C(c2c(C(=O)O)[nH]c3ccccc23)c2c(C(=O)O)[nH]c3ccccc23)c1O	-	-	-	83	-	-
O=C(CCN1C(=O)/C(=C/c2ccccc2Cl)SC1=S)NNC(=O)c1ccccc1O	-	-	-	-	-	30
Cc1ccc(-c2cc3c(N=O)c4ccccc4c-3n[nH]2)cc1	-	-	-	-	-	-
N#C/C(=N\Nc1ccc(Cl)cc1)C(=O)c1ccsc1	-	-	-	-	-	33
N#Cc1ccc(OC(=O)C2CCN(C3=NS(=O)(=O)c4ccccc43)CC2)cc1	-	-	-	-	.	-
O=C(NC1CC1)c1ccc(-n2cccc2)cc1	-	-	-	-	-	-
O=C(CCN1C(=O)/C(=C/c2ccccc2Cl)SC1=S)NC1=NCCS1	-	-	-	34	-	-
Cc1ccc(NC(=S)NNC(=O)c2cccc([N+](=O)[O-])c2)cc1Cl	-	-	-	25	-	-
COc1ccc(NC(=S)N(CCCN2CCOCC2)C(C)c2cc3cccc(OC)c3o2)cc1 (configuration not stated)	-	-	-	-	-	27.8
Cn1cccc1CC(=O)N/N=C/C=C/c1ccco1	-	-	-	-	-	27
FC(F)(F)c1nc2cc3nc4ccccc4[nH]c3cc2n1	-	-	-	-	-	31
O=C(O)CCc1ccc(NCc2cccc(Oc3ccccc3)c2)cc1	-	-	-	24	-	-
O=C(COc1ccc(S(=O)(=O)NC2CCCCC2)cc1)N1CCN(c2cccc(Cl)c2)CC1	-	-	-	-	-	27.9
N#C/C(=C\c1ccc(-c2ccccc2[N+](=O)[O-])o1)C(=O)Nc1nc(-c2cccs2)cs1	-	-	-	-	-	30
Cc1ccc(C)c(NC(=O)CSc2sc3c(O)cc(=O)[nH]c3c2C#N)c1	-	-	-	-	-	-
Oc1ccccc1C1CC(c2cccs2)=NC(c2cccc(Br)c2)N1 (configuration not stated)	-	-	-	-	-	-
Nc1c(/C=C2/C=CC(=O)C(O)=C2)c(=O)nc2sc(CC(=O)N3CCCCC3)nn12	-	35	-	54	-	32

Screening data (PubChem BioAssay)
